Shiga toxin inh: A qHTS for Small Molecule Inhibitors of Shiga Toxin. Vero cells, Shiga toxin protein synthesis inhibition reporter. inhibition, % at 38.7 µM. 290,000 tested, 9.2% active. AID 2315, 2010; in the data active = inhibition mostly above about 28%, no sharp cut-off; inactive = mostly below about 43%; also: 0% is about no effect
NS1 function inh: qHTS Assay for Inhibitors of Influenza NS1 Protein Function. AID 2326, 2010. 270,000 tested, 0.4% active. Potency, µM (titrated, usually from 46.1 µM), for inactives: at the top dose activity, positive = more growth; also: potency is read from the fitted curve at half-maximal effect; actives are rising curves; nearly all actives have a fitted effect of over 50% in size
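Growth recovery, yeast-based: influenza A NS1 expressed in S. cerevisiae causes slow growth, and suppressors are detected by OD600. The parent strain without NS1 is used as positive control.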
Pf growth 48h: Primary qHTS for delayed death inhibitors of the malarial parasite plastid, 48 hour incubation; P. falciparum luciferase growth in erythrocytes, 48 h; Potency, µM (top dose mostly 28.7 µM), for inactives: at the highest dose activity change, negative = inhibition, actives largely listed as inhibitors; 310,000 tested, 5.9% active; AID 504832, 2011; active = well fitted inhibition curve with a large enough effect; inconclusive = small, poorly fitted or top-dose-only effect, or another doubt; inactive = no such curve, though single readings can be large or run the other way; also: potency is read from the fitted curve at half-maximal effect; % is scaled to controls: 0 for no effect and ±100 for the full control effect
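Growth was read as firefly luciferase luminescence after a 48 h, 37 C, 5% CO2 exposure of compounds to reporter-bearing P. falciparum cultures (0.1% parasitemia, 2% hematocrit final) in Albumax-supplemented RPMI 1640.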
Cycloheximide cs: Cycloheximide Counterscreen for Small Molecule Inhibitors of Shiga Toxin; cell reporter, cycloheximide protein synthesis inhibition counterscreen; max response, %; 300,000 tested, 12% active; AID 2314, 2010; in the data active = max response mostly above about 13%, no sharp cut-off; inactive = mostly below about 14%; also: read at 38.3 µM for the half of the compounds with a filed dose; 0% is about no effect
SARS PLpro yeast: qHTS of Yeast-based Assay for SARS-CoV PLP. Potency, µM (titrated, usually from 32.9 µM), for inactives: top-dose activity, positive = growth rescue, actives largely listed as activators. 330,000 tested, 0.19% active. S. cerevisiae expressing SARS-CoV PLpro, growth rescue; also: potency is read from the fitted curve at half-maximal effect; 0% is about no effect; nearly all actives have a fitted effect of over 55% in size
Pf growth 96h: Primary qHTS for delayed death inhibitors of the malarial parasite plastid, 96 hour incubation. Potency, µM (titrated, usually from 28.7 µM), without a hit: at the highest dose activity change, negative = inhibition, usual class: inhibitors. 320,000 tested, 6.9% active. P. falciparum luciferase reporter growth, 96 h. AID 504834, 2011; active = well fitted inhibition curve with a large enough effect; inconclusive = small, poorly fitted or top-dose-only effect, or another doubt; inactive = no such curve, though single readings can be large or run the other way; also: potency is read from the fitted curve at half-maximal effect; % is scaled to controls: 0 for no effect and ±100 for the full control effect
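Plates of compound plus infected erythrocytes (2% hematocrit, 0.05% parasitemia final) incubate 96 hours, 37 C, 5% CO2. Detection reagent added; reduced luminescence from the parasites' luciferase reporter flags inhibition.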
Numbers without * were called inactive; ? = inconclusive; / = not tested or not shown. Compounds with a hit are over-represented: about 21% of the library has one in this group of screens. Unless noted, calls follow the shape of the full dose curve.

SMILES | Shiga toxin inh | NS1 function inh | Pf growth 48h | Cycloheximide cs | SARS PLpro yeast | Pf growth 96h
CCOc1cc(/C=N/O)ccc1OCc1ccc(F)cc1 | 65.2* | -3.2% | 26.3% | 10.4 | -13.2% | 3.7µM*
C/C(N)=C(/C#N)C(=O)COC(=O)c1ccc(OCC2CCCO2)cc1 (centres undefined) | 50.3* | -14.7% | 29.3% | 22.2* | 0.7% | -2.7%
Nc1nc(SCC(=O)O)[nH]c(=O)c1NC(=O)c1ccco1 | -4.5 | -1.2% | 4.1% | -1.3 | 0.9% | 35.8%
COC(=O)CNc1nc(Cl)nc(Nc2ccc(C)cc2)n1 | -8.8 | / | 9.0% | 7.8 | 0.0% | ?
CCOc1cc(/C=N/O)ccc1OCc1ccc([N+](=O)[O-])cc1 | 37.4* | 3.7% | -27.2% | 9.1 | -2.2% | 9.0%
COc1cc2c(cc1OC)C(c1cccs1)N(C(=S)NC(C)C)CC2 (centres undefined) | -1.6 | / | 2.62µM* | -2.4 | 0.0% | ?
O=C(N/N=C/c1cc([N+](=O)[O-])ccc1O)c1cccc(NC(=O)c2cccc(Cl)c2)c1 | -3.1 | 5.4% | 2.33µM* | 4.5 | 24.8% | 2.0%
COc1cc(OC)cc(C(=O)NC2CCSc3ccccc32)c1 (centres undefined) | 12.0 | 13.4% | -22.7% | -2.3 | 13.3% | ?
COc1cnn(-c2ccc(C)cc2)c(=O)c1SCc1ccccc1 | 84.4* | -25.2% | 54.6% | 38.5* | 10.0% | 15.9%
Cc1ccc(CNC(=O)NCc2ccccc2)cc1 | 149.0* | / | 110.0% | 25.7* | 0.3% | 65.3%
C/C(N)=C(/C#N)C(=O)COC(=O)c1ccc(C#N)cc1 | -5.0 | / | 3.3% | -3.1 | 0.3% | 5.1%
COc1ccc(NC(=O)COc2ccc(Br)cc2)c(OC)c1 | 30.2* | 15.2% | 0.3% | 13.4* | 3.7% | ?
CCOc1ccc(-n2c(SCc3ccc([N+](=O)[O-])cc3)nnc2-c2ccccc2)cc1 | -6.2 | 13.5% | ? | -1.7 | -19.7% | 4.65µM*
Cn1c(-c2ccc(C(C)(C)C)cc2)n[nH]c1=S | 59.2* | -2.5% | 60.5% | 36.1* | -13.6% | -21.4%
COc1ccc(/C=N/NC(=O)c2ccccc2O)cc1Cn1cc([N+](=O)[O-])cn1 | 38.6 | 6.2% | 35.1% | 23.6* | 0.5% | 59.5%
COc1cccc(NC(=O)C2CCCN(S(C)(=O)=O)C2)c1 (centres undefined) | -3.9 | -1.6% | -4.4% | -2.8 | 1.3% | 7.7%
COCCn1c(SCC(=O)NC(=O)NC2CCCCC2)nc2ccccc2c1=O | / | / | / | / | 4.8% | /
COc1cc(OC)cc(C(=O)N[C@H](C(=O)OCC(=O)Nc2ccc(C(C)C)cc2)C(C)C)c1 | -26.6 | 21.6% | 36.2% | 2.0 | 21.9% | 3.8%
O=[N+]([O-])c1cccc(/C=N/Nc2cc(Cl)nc(-c3ccccc3)n2)c1 | -14.5 | 0.7% | ? | 3.8 | -24.6% | ?
COc1ccc(OCCCC(=O)Nc2ncn[nH]2)cc1 | -10.8 | / | 12.8% | 4.2 | -1.1% | 35.8%
Cc1cc(S(=O)(=O)NC2CC(C)(C)NC(C)(C)C2)c(Cl)cc1Cl | / | -6.7% | ? | -1.6 | 4.2% | 68.1%
O=C(COC(=O)/C=C/c1ccccc1)Nc1ccccc1Br | -9.3 | 2.1% | 12.5% | 10.2 | -13.1% | 0.0%
COc1cc(C(=O)NC2CCCc3ccccc32)ccc1OCC(=O)Nc1ccc(F)cc1 (centres undefined) | -5.4 | -4.4% | ? | -2.3 | -11.9% | 13.1µM*
CCn1cc(C(=O)N[C@@H](CCSC)C(=O)NCCCn2ccnc2)c(=O)c2cc3c(cc21)OCO3 | -3.5 | -11.3% | 11.0% | -6.9 | -3.9% | -22.3%
O=c1c2cccnc2[nH]c(=S)n1CCCN1CCN(c2ccc(F)cc2)CC1 | -13.2 | -8.1% | 8.0% | -1.2 | 7.7% | /
SMILES | Shiga toxin inh | NS1 function inh | Pf growth 48h | Cycloheximide cs | SARS PLpro yeast | Pf growth 96h
O=C1NC(=O)/C(=C\c2ccccc2OCc2ccc([N+](=O)[O-])cc2)N1 | -11.8 | 6.8% | 29.2% | -5.2 | 6.9% | 11.7µM*
COc1ccc(NC(=O)c2ccc(NC(=O)CN(C)CC(=O)Nc3c(C)cccc3C)cc2)cc1 | 2.1 | -2.9% | ? | 5.0 | 2.2% | ?
COC(=O)CNC(=O)c1cc(-c2ccncc2)nc2ccc(C)cc12 | -20.7 | 1.9% | 10.7% | -4.3 | -1.1% | -28.4%
CCOC(=O)c1sc2nc3c(cc2c1N)COC(C)(CC)C3 (centres undefined) | 32.5 | ? | 86.7% | 41.3* | -11.7% | -27.9%
Cc1ccc(OCc2cc(C(=O)N3CCCC(O)C3)no2)cn1 (centres undefined) | 23.1* | -6.9% | 30.3% | 19.8* | ? | ?
CC1(C)Cc2nc3sc(C(N)=O)c(N)c3cc2CO1 | 31.2 | -3.3% | 37.6% | 30.8* | 0.5% | 47.5%
COc1ccc(C=NNc2ccc([N+](=O)[O-])cc2S(=O)(=O)Nc2ccccc2C(=O)O)cc1OC | / | / | / | / | -12.7% | /
CC(=O)N/N=C/c1cc([N+](=O)[O-])ccc1OCCOc1ccccc1 | -18.2 | 6.3% | 2.1% | 0.5 | -0.2% | 6.57µM*
O=C(Nc1ccc(N2CCCC2)cc1)C(c1ccccc1)c1ccccc1 | -9.1 | 17.4% | / | -6.7 | 0.4% | 4.65µM*
CC1CCCN(C(=O)CCNS(=O)(=O)c2ccc3c(c2)oc(=O)n3C)C1 (centres undefined) | -2.4 | 1.0% | -27.8% | -2.4 | -2.2% | ?
COc1ccccc1NS(=O)(=O)c1cc(NC(=O)c2cnccn2)ccc1N1CCOCC1 | -11.3 | 2.3% | 11.7µM* | -1.0 | -0.3% | ?
O=C1NCCC/C1=N\Nc1ccc(Br)cc1 | 49.3 | -6.2% | 35.4% | 8.2* | -0.8% | 81.7%
O=C1CCCc2nc(N3CCN(C(=O)c4ccco4)CC3)ncc21 | 25.1* | 14.1% | 126.3% | 19.5* | -7.0% | 9.28µM*
Cc1ccc(NC(=O)OC(C)CNC(=O)Oc2cccc(C)c2)cc1 (centres undefined) | 73.9* | / | 84.6% | 38.1* | 0.3% | ?
CN(C)c1ccc(N/C(N)=N/c2nc(C(F)(F)F)cc(C(F)(F)F)n2)cc1 | 14.5 | / | -10.6% | 22.0 | 0.2% | ?
Cc1cc(C(=O)N/N=C/c2ccc([N+](=O)[O-])o2)c(C)o1 | -2.2 | -1.9% | 3.7µM* | 1.3 | -2.7% | 3.29µM*
CCOc1cc(C=C(C(=O)OC)C(=O)OC)ccc1OCc1ccc([N+](=O)[O-])cc1 | -15.9 | 3.4% | ? | -4.5 | -0.2% | -2.6%
CC1(C)CC(=O)N(c2cc(Cl)ccc2Cl)C(=O)C1 | 2.8 | 4.5% | -5.2% | -1.0 | -0.1% | 20.5%
COc1ccc(/C=N/Nc2ccccc2C(=O)O)cc1Cn1cc([N+](=O)[O-])cn1 | 56.1* | 3.6% | ? | 45.6* | -0.3% | 7.5%
O=C(c1ccco1)N1CCN(c2ncccn2)CC1 | 7.2 | -1.2% | / | 6.3 | 2.1% | -10.5%
CCOc1ccc(CNC(=O)Cn2c(=O)c3cccn3c3ccccc32)cc1 | -7.1 | 11.0% | 13.3% | -6.2 | -1.7% | ?
COC(=O)c1ccc([C@H]2CC(=O)O2)cc1 | 3.3 | -0.7% | 0.3% | 4.9 | 0.0% | -22.1%
COCC(=O)Nc1ccc(N2CCOCC2)c(S(=O)(=O)Nc2ccccc2OC)c1 | / | / | / | / | 2.5% | /

Assay outcomes deposited in PubChem by National Center for Advancing Translational Sciences (NCATS).
